Screening data: PubChem, National Center for Advancing Translational Sciences (NCATS)
RXFP1 agonist: qHTS Assay for Agonists of the Relaxin Receptor RXFP1; Relaxin receptor 1 (Homo sapiens), Q9HBX9; HEK293T-RXFP1 cAMP TR-FRET, 30 min; response scale: percent of porcine relaxin response, buffer zero; Potency, µM (top dose mostly 57.5 µM), for the others: at the highest dose activation, usual class: activators; 0.3% of 370,000 active; AID 2676, 2010; note: potency is the fitted concentration of half-maximal effect; nearly all actives have a fitted effect of over 60% in size
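HEK293 cells stably expressing RXFP1, treated 30 min at 37C with compounds plus PDE4 inhibitor Ro 20174; cAMP measured by HTRF TR-FRET. Normalized to buffer and 29 nM porcine relaxin; EC50 by Hill fit.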
RXFP1 antag: qHTS Assay for Antagonists of the Relaxin Receptor RXFP1; 0.59% of 350,000 active; AID 1259400, 2018; activity change, negative = inhibition, % at 57.5 µM; HEK293-RXFP1, relaxin-stimulated cAMP HTRF, 30 min; stronger effect = lower value; Relaxin receptor 1 (Homo sapiens), Q9HBX9;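 active = activity change of -60% or lower, but not beyond a set lower limit; inconclusive = change between -60% and -40%, or beyond the set limit; inactive = change above -40%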
B2AR arrestin: qHTS assay of beta-arrestin-biased ligands of beta2-adrenergic receptor; Beta-2 adrenergic receptor (Homo sapiens), P07550; beta-arrestin recruitment to beta2AR, cell-based reporter; Potency, µM (titrated, usually from 46.1 µM), for the others: top-dose activation, hits mostly activators; 0.02% of 330,000 active; AID 492947, 2010;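 note: potency is the fitted concentration of half-maximal effect; 0% = DMSO controls and full agonism = EC100 isoproterenol or metaproterenol; nearly all actives have a fitted effect of over 65% in size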
Target sequence (P07550 whole entry, looked up): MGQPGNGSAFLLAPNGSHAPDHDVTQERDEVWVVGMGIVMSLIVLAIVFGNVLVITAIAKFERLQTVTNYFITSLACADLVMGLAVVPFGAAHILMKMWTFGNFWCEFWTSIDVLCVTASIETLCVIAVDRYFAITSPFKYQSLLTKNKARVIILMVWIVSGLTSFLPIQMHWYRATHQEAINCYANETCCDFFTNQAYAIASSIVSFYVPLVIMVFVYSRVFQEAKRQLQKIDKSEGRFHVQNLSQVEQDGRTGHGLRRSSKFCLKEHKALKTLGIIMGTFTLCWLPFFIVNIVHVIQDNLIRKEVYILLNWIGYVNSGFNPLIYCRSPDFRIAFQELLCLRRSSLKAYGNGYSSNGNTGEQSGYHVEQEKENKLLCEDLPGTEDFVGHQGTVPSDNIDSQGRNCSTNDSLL
Chronic BCR inh: qHTS Assay to Find Inhibitors of Chronic Active B-Cell Receptor Signaling; ABC-DLBCL IkBa-CBG/CBR reporter, luminescence ratio, 4 h; Potency, µM (doses to about 46.1 µM), inactives show at the highest dose activity change, negative = inhibition, hits mostly inhibitors; 0.05% of 340,000 active; AID 493014, 2011; active = well fitted inhibition curve with a large enough effect in the signal ratio, with a control signal flat, not every such curve was filed as active; inconclusive = small, poorly fitted or top-dose-only effect, or effect the other way, or a change in a side signal; the % refers to the signal ratio;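 note: potency is the fitted concentration of half-maximal effect; plate controls were basal doxycycline-induced cells for no effect and cells given 10 µM MG132 for full effect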
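Concentration-response series (up to 46 uM) were applied to TMD8 dual-reporter cells for 4 h at 37C with doxycycline. Green/red ratio, after filter-overlap correction, defined %Activity; red signal alone was normalised to basal cells and zero luminescence.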
Starred values were filed as active, the others as inactive; ? = inconclusive; · = no result shown. This is a sample that favours compounds with a hit; in the whole collection about 0.59% have one here. Unless noted, calls come from the whole dose curve; as a rule, active = well fitted activation curve with a large enough effect; inconclusive = small, poorly fitted or top-dose-only effect; inactive = flat fitted curve, though single readings scatter. Unless noted, % is set by controls: 0 for no effect and ±100 for the full control effect.

SMILES	RXFP1 agonist	RXFP1 antag	B2AR arrestin	Chronic BCR inh
CC(C)c1ccc(Nc2ncnc3c2nc2n3CCCC2)cc1	3%	-8	·	·
O=C1NC(=Nc2ccc(O)cc2)S/C1=C/c1ccco1	-1%	-61*	0%	?
COc1ccccc1NCCC(=O)O	-2%	5	0%	-2%
CC(C)Cn1c(-c2csc3ccccc23)n[nH]c1=S	-2%	-2	0%	1%
CCCC(O)(c1ccc(Cl)cc1)C(CN1CCOCC1)c1ccc(Cl)cc1 (stereo not given)	-1%	-32	-1%	?
COc1ccc(-n2nc(CCC(=O)N(C)O)cc2-c2ccc(Cl)cc2)cc1	·	-22	·	·
Cc1ccc(C2=NC3(CCCC3)NC2=S)cc1	0%	-22	-1%	1%
O=Cc1ccccc1C=O	·	7	·	·
CC(=O)C[C@H]1[C@H](O[C@H]2[C@H](OC(C)C(=O)N[C@@H](C)C(=O)N[C@H](CCC(=O)N[C@@H](CCCCN)C(=O)N[C@H](C)C(=O)O)C(N)=O)[C@@H](NC(=O)O)C(O)O[C@@H]2CO)O[C@H](CO)[C@@H](O)[C@@H]1O (stereo not given in full)	·	19	·	·
Cc1ccccc1OCC(=O)NNC(=O)C1CCN(c2ncnc3sc(C)c(C)c23)CC1	3%	-68*	0%	?
CCOC(=O)CSc1nc(=O)n2ccc(C)cc2n1	16%	-72*	0%	?
O=C(O)CSc1ncnc2c1oc1ccccc12	?	12	0%	?
O=C(NC1CCS(=O)(=O)C1)/C(=C\c1ccco1)NC(=O)c1ccccc1 (stereo not given)	-3%	-14	0%	-2%
S=c1[nH]nc(-c2cccs2)n1/N=C/c1cn(-c2ccccc2)nc1-c1cccs1	2%	-83*	0%	?
Cc1nc2n(c(=O)c1CCN1CCC(c3noc4cc(F)ccc34)CC1)CCC[C@H]2O	·	-9	·	·
CCC(C(=O)Nc1ccc(C(C)=O)cc1)n1c(C)c2cnn(-c3ccccc3)c(=O)c2c1C (stereo not given)	1%	·	·	·
CC(OC(=O)c1ccc2c(c1)OCCO2)C(=O)NC1CCCCC1C (stereo not given)	0%	-72*	0%	-3%
CCc1ccc(NC(=O)c2cc(CN3CCOCC3)on2)cc1	6%	-10	·	·
COc1ccc(Nc2nnc(-c3ccc(C)c(S(=O)(=O)N4CCOCC4)c3)c3ccccc23)cc1	4%	-10	·	·
Cc1ccc(C)c(NC(=O)Cn2cc(C(=O)c3cccs3)c3ccccc32)c1	0%	-16	·	·
Cc1c(Cl)cccc1NC(=S)N=Nc1c(O)n(CN2CCOCC2)c2ccccc12	-1%	-26	0%	7.3µM*
CCOC(=O)N1CCN(C(=O)c2ccc3c(=O)n(-c4ccc(OC)cc4)c(=S)[nH]c3c2)CC1	-1%	3	-1%	-3%
O=C(Cc1ccc(Cl)cc1)NN1C(=O)c2ccccc2C1=O	0%	-1	0%	2%
COc1ccc(N2C(=O)CS/C2=N\C(=S)Nc2ccccc2)cc1	0%	-19	5.6µM*	10µM*
COc1cccc(/C=N/Nc2nnc3c(n2)[nH]c2ccccc23)c1OC	-1%	-61*	0%	12%
SMILES	RXFP1 agonist	RXFP1 antag	B2AR arrestin	Chronic BCR inh
Cc1cccc(N2CCN(C(=O)c3sc4nc5n(c(=O)c4c3C)CCC5)CC2C)c1 (stereo not given)	0%	-35	·	·
Cc1cc(NC(=O)CSc2nc3cc(Cl)ccc3o2)no1	9%	-2	0%	1%
O=C(O)c1cc(-c2ccc(Br)s2)nc2ccccc12	2.8µM*	-6	0%	2%
COc1ccc2[nH]c3c(=O)n(CCCC(=O)NC4CCCCC4C)c(=S)[nH]c3c2c1 (stereo not given)	-2%	-66*	0%	9%
O=C1CCSC2(C(=O)N(Cc3ccc(F)cc3)c3ccccc32)N1c1ccc(Cl)cc1 (stereo not given)	0%	-79*	·	·
S=C(N/N=C/c1cccs1)NC1CC2CCC1C2 (stereo not given)	0%	-67*	0%	0%
Cc1nc2ccccc2c2oc(C(=O)NCC3COc4ccccc4O3)cc12 (stereo not given)	0%	-84*	0%	?
Cn1nc(-c2ccc(Cl)cc2)nc2c(=O)n(C)c(=O)nc1-2	4.5µM*	·	0%	?
CC(C)(C)c1ccc2c(c1)OC(C(=O)N/N=C\c1ccccn1)CO2 (stereo not given)	-2%	-61*	0%	?
CCOC(=O)/C=C/C(=O)Nc1ccc(Oc2ccccc2)cc1	3%	-64*	0%	-12%
Cc1ccccc1-c1cn(-c2ccccc2)c(=S)[nH]1	7%	-17	5%	?
OC(CN1CCCCC1)Cn1c2ccc(Cl)cc2c2cc(Cl)ccc21 (stereo not given)	-1%	-62*	-1%	?
Cc1cccc2c(=O)cc(C(F)(F)F)[nH]c12	-1%	-9	0%	?
Cc1ccc(Cl)cc1-n1ncc2c(NCc3ccc(F)cc3)ncnc21	-3%	-65*	·	8%
O=C(c1cccc(NS(=O)(=O)c2ccccc2)c1)N1CCCC1	2%	0	0%	7%
O=C(NCC1CC1(Cl)Cl)Nc1ccc(Cl)c(Cl)c1 (stereo not given)	-3%	-67*	0%	?
C#CC(C)(CC)OC(=O)c1ccccc1C(=O)O (stereo not given)	·	8	·	·
NC(=O)SCC(=O)Nc1ccc(Cl)c(Cl)c1	2%	-71*	0%	?
Cc1ccc(N2CCN(C(=O)c3cn(C)c4ccc(S(=O)(=O)N5CCCC5)cc4c3=O)CC2C)cc1 (stereo not given)	8%	-7	·	·
N#CCCSc1ncnc2c1oc1ccccc12	14µM*	10	0%	-4%
O=[N+]([O-])c1c(Nc2ccccc2O)cc(Cl)c2nonc12	-2%	-75*	0%	?
Cc1ccc(C2=CC(C)(c3ccc(C)cc3)Nc3nc(C(F)(F)F)nn32)cc1 (stereo not given)	0%	-67*	-1%	9%
CC/C(Cc1ccccc1)=N/NC(=O)CNC(=O)c1ccc(Cl)cc1Cl	0%	9	0%	-15%
C=CCn1c(-c2ccccc2)c[nH]c1=S	2%	-16	?	?
CCCc1cc(C(=O)NC2CCCCC2)no1	3%	8	0%	?
CCOC(=O)CC(=O)CSc1ncnc2c1oc1ccccc12	0.79µM*	25	0%	0%
Cc1[nH]n(-c2ccc([N+](=O)[O-])cc2)c(=O)c1C=NCC1CCCO1 (stereo not given)	18%	-8	0%	-6%
